Records with an inconclusive call do not appear. Where a call stands in place of a potency, no number is given. Values without a mark were called inactive. Active and inactive are the calls of the source. Calls follow the shape of the dose curve; as a rule, active = well fitted cell-killing curve with a large enough effect in the repeat runs; inconclusive = weak or mixed curves, or effect the other way; inactive = no such curve, though single readings can be large or run the other way.
Potency is read from the fitted curve at half-maximal effect.

A short description of this experiment: qHTS assay to identify small molecule agonists of the vitamin D receptor (VDR) signaling pathway - cell viability counter screen (AID 743224). Also: nearly all actives have a fitted effect of over 50% in size. Conditions: VDR-bla HEK293T viability, CellTiter-Glo luminescence, 16 h; series mostly up to 62.6 µM. The method in brief:
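In parallel with the bla FRET readout, cytotoxicity toward VDR-bla cells after 16 h compound exposure was assessed by CellTiter-Glo, with luminescence recorded after a 30 min room-temperature incubation.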
(In general: Quantitative high-throughput screening tests each substance at several concentrations.)
`CC(CO)c1ccccc1` (stereo not drawn): the Potency entry was “inactive”.

Take `CCOc1cc([N+](=O)[O-])c(OCC)cc1N1CCOCC1`: the Potency entry was “inactive”.

Take `O=S(O)(O)=S`: the activity change, negative = cytotoxicity is -0.106% [at 5.95 µM].

On to `CCO[Si](CCCS)(OCC)OCC`, for which the Potency entry was “inactive”.

With `N[C@@H](COP(=O)(O)O)C(=O)O`, the Potency result was “inactive”.

Turning to `Brc1ccc(-c2ccccc2)cc1`, the Potency result was “inactive”.

Turning to `CCCCC(CC)COCCO` (stereo not drawn), the Potency entry was “inactive”.

For `CN1C(C)(C)CCCC1(C)C`, the Potency entry was “inactive”.

In the case of `Nc1nnc(-c2cccc(Cl)c2Cl)c(N)n1`, the Potency entry was “inactive”.

For `COc1nccnc1NS(=O)(=O)c1ccc(N)cc1`, the Potency result was “inactive”.

Consider `Nc1ncnc(Nc2ccccc2)n1`, for which the Potency entry is “inactive”.

With `CC1=CCC(C(C)C)=CC1`, the Potency result is “inactive”.

For `CN1CCN(CC(=O)N2c3ccccc3C(=O)Nc3cccnc32)CC1`, the activity change, negative = cytotoxicity is 0.894% [at 5.95 µM].

For `CCCOC(=O)C(C)O` (stereo not drawn), the Potency was 56.1 µM (active).

With `CCOCCOCCOCC`, the Potency entry is “inactive”.

Take `CC(=C(CCOC(=O)C(C)C)SSC(CCOC(=O)C(C)C)=C(C)N(C=O)Cc1cnc(C)nc1N)N(C=O)Cc1cnc(C)nc1N`: the Potency entry is “inactive”.

`COc1ccc(-c2cc(=O)c3c(O)cc(O[C@@H]4O[C@H](CO[C@@H]5O[C@@H](C)[C@H](O)[C@@H](O)[C@H]5O)[C@@H](O)[C@H](O)[C@H]4O)cc3o2)cc1O`: the Potency entry is “inactive”.

Consider `Cc1c(I)c(=O)n(-c2ccccc2)n1C`, for which the Potency entry was “inactive”.

Consider `CCCCCCCCSCC`, for which the Potency entry is “inactive”.

As to `CCC(C=O)CC`, the Potency entry was “inactive”.

With `COc1cc(NS(=O)(=O)c2ccc(N)cc2)nc(OC)n1`, the Potency result was “inactive”.

Turning to `CCN(CC)CC(=O)Nc1c(C)cccc1C`, the Potency result is “inactive”.

Take `NC(CO)C(=O)NNCc1ccc(O)c(O)c1O` (stereo not drawn): the Potency result was “inactive”.

Values taken from PubChem BioAssay (Tox21).
